This excerpt belongs to a sample that is enriched for hits.
Dicer inh: blocks human Dicer maturation of pre-miR-21; cat-ELCCA pre-miR-21 Dicer processing, chemiluminescence; stronger effect = higher value; hit rate 6% among 47,000; Q9UPY3; z-score at 25 µM; AID 1347074; in the data active = z-score above about 3, passing the limit was not always enough;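 note: higher signal means more uncleaved substrate so more Dicer inhibition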
Hits are given with their value; n = inactive.

SMILES	Dicer inh
COc1ccc(C2c3c(oc4cc(C)c(C)cc4c3=O)C(=O)N2c2ccccn2)cc1 (configuration not stated)	n
CC1(C)C2CCC1(CS(=O)(=O)N1CCCN(c3nc4ccc(Cl)cc4s3)CC1)C(=O)C2 (configuration not stated)	n
CN1CCN(C(c2cccs2)N2CCN(C)CC2)CC1	4.6
Cc1ccc(NC(=O)Nc2ccc(C(F)(F)F)cn2)cc1Cl	n
CCOC(=O)c1c(COc2ccccc2)oc2ccc(O)cc12	n
Clc1ccc(Nc2nc3ccccc3nc2-c2ccccc2)cc1	n
O=C(CNc1cc(C(F)(F)F)cc(C(F)(F)F)c1)c1ccc(Cl)cc1	n
O=C1CCC(=O)N1CNc1ccccn1	3.4
CCCCOC(=O)C1=C(C)NC2=C(C(=O)CC(C)(C)C2)C1c1ccc(OC)cc1 (configuration not stated)	n
O=C(NCc1ccco1)c1nn2c(c1Cl)NC(c1ccc(F)cc1)CC2C(F)(F)F (configuration not stated)	4.9
Nc1ccc(-c2nc3cc4ccccc4cc3[nH]2)cc1	4
Cc1ccc(N2C(=O)c3oc4ccccc4c(=O)c3C2c2cccc(Br)c2)nc1 (configuration not stated)	n
Nc1nc2ccc(CC(=O)O)cc2s1	n
COc1ccccc1-c1nc(-c2ccc(-c3ccc(C)cc3)nc2OC)no1	n
C=CCN1C(=O)C(O)(CC(=O)c2ccc(C(C)C)cc2)c2ccccc21 (configuration not stated)	n
Fc1cc2[nH]c(=S)[nH]c2cc1Cl	4.2
Cn1c(=O)c2c(ncn2CC(=O)N2CCOCC2)n(C)c1=O	n
c1ccc(C2CN(Cc3ccco3)C(c3ccccc3)O2)cc1 (configuration not stated)	3.55
CCOC(=O)c1c(N/N=C\c2ccccc2Cl)n[nH]c1C	n
CCOC(=O)c1ccc2c(c1)[C@@H]1C=CC[C@@H]1[C@H](c1cccnc1)N2	n
O=C1CC(c2ccccc2)CC(O)=C1C=Nc1ccccc1Cl (configuration not stated)	n
CC1=NN(c2ccccc2)C(=O)/C1=C1/SC(C(=O)c2ccccc2)=NN1c1ccc(Cl)cc1	n
O=C(CC1Sc2ccccc2NC1=O)Nc1ccc2c(c1)OCO2 (configuration not stated)	3.9
Cc1cc(Cl)cc2c1C(=O)/C(=C\c1cc(Br)cs1)S2	n
CC(C)(C)c1ccc(-c2nc3cc(NC(=O)c4ccc([N+](=O)[O-])o4)ccc3o2)cc1	n
SMILES	Dicer inh
CCCCCCSc1n[nH]c(=S)s1	n
CC[n+]1c(/C=C/c2ccc(N(C)C)cc2)ccn1-c1ccccc1	3.33
Cc1ccccc1CN1C(=O)C(O)(c2c(C)[nH]c3ccccc23)c2ccccc21 (configuration not stated)	n
COc1ccc(C2=NN3C(C2)c2cc(Cl)ccc2OC3c2ccncc2)cc1 (configuration not stated)	9.1
Cc1ccc2nc(-c3cccc4ccccc34)[nH]c2c1	n
COc1ccc(/C(C)=N/OC(=O)c2c(-c3ccccc3Cl)noc2C)cc1CN1CCOCC1	n
Cc1ccc(S(=O)(=O)Oc2ccc(-c3ccc(OS(=O)(=O)c4ccc(C)cc4)cc3)cc2)cc1	n
Cc1cccc(NCN2C(=O)CCC2=O)n1	n
CN(C)Cc1ccc(O)c(CN(C)C)n1	n
Cc1cc(NNC(=O)Nc2cccc(Cl)c2)nc2c1c(C)nn2C	n
COC(=O)CSc1cc(C)nc(N)n1	n
CCn1c2ccccc2c2cc(NC(=O)C(=O)NCC3CCCO3)ccc21 (configuration not stated)	n
COc1cccc(CNc2ncc(-c3ccc(Br)cc3)n2C)c1	n
C/C(=N\OC(=O)Nc1c(C)cccc1C)c1sc2nc(C(F)(F)F)nn2c1C	n
CCOC(=O)c1c(C)nn(-c2ccc([N+](=O)[O-])cc2)c1C	n
COC(=O)C1=C(C)NC2=C(C(=O)CC(C)(C)C2)C1c1sc2ccccc2c1C (configuration not stated)	n
COC(=O)c1cc(S(=O)(=O)NCCc2c[nH]c3ccccc23)oc1C	n
CCSC1=N/C(=C\c2ccc(OC(C)=O)c(OC(C)=O)c2)C(=O)S1	n
N[C@@H](Cc1ccc([N+](=O)[O-])cc1)C(=O)O	n
COc1cc(C2c3c(oc4ccc(F)cc4c3=O)C(=O)N2Cc2ccc(C)cc2)ccc1O (configuration not stated)	4.78
COc1ccc2[nH]c(C(=O)Nc3cc(C)nc(C)n3)cc2c1	n
Cc1ccc2c(c1)-c1cc(C)nn1C(c1sccc1C)N2 (configuration not stated)	n
Cc1ccc(CSc2nc3ncccc3[nH]2)cc1	4.3
Cn1c2c(c(=O)n(C)c1=O)CN(CCCCN)CN2	n
CC(C)(C)OC(=O)/C(C#N)=C/c1ccc(Cl)cc1	n
SMILES	Dicer inh
CC1CC(=O)C2=C(C1)Nc1nc(C(F)(F)F)nn1C2c1ccccc1 (configuration not stated)	5.2
CCCCc1c(C)nc2c(OC)cccc2c1SCCC(=O)O	3.5
O=S(=O)(NNc1nccc(-c2cccnc2)n1)c1cccc(C(F)(F)F)c1	n
Cc1ccc2oc(=O)n(CCC(=O)O)c2c1	n
O=c1c2c(-c3ccc(-c4ccccc4)cc3)csc2ncn1-c1ccccc1	n
CCOC(=O)C(NC(=O)c1ccccc1Cl)(Nc1cc(C)ccn1)C(F)(F)F (configuration not stated)	n
C/C(=N\O)c1cc2cc([N+](=O)[O-])ccc2o1	n
O=C(O)c1cc(NCc2ccc3c(c2)OCO3)ccc1N1CCOCC1	n
CCCCCn1c(SCC(=O)Nc2ccc(C(C)C)cc2)n[nH]c1=O	n
CC(=O)/C(N=Nc1ccc2c(c1)OCO2)=C(\C)O	n
Nc1ccc(S(=O)(=O)c2ccc(N)cc2)cc1	n
Cc1c(NS(=O)(=O)c2cn(C)cn2)c(=O)n(-c2ccccc2)n1C	6
COc1ccc(C(OC[C@H]2O[C@@H](n3cnc4c(=O)[nH]c(N)nc43)CC2O)(c2ccccc2)c2ccc(OC)cc2)cc1 (some centres not stated)	n
C=CCOc1cccc(C2c3c(oc4ccccc4c3=O)C(=O)N2c2nncs2)c1 (configuration not stated)	n
CCOc1ccccc1C1C(C(=O)OCCSCC)=C(C)NC2=C1C(=O)CCC2 (configuration not stated)	n
O=c1[nH]nc(SCc2ccc(Cl)cc2Cl)n1-c1cccc(Cl)c1	n
O=C(CSC1=NCCS1)NC1Cc2ccccc2C1	n
Cc1ccc(-c2nc3ccccc3[nH]2)cc1	n
CC(C)(C)c1cc(-c2cc(C(F)(F)F)nc(N)n2)c2c(c1)C(C)(C)CC2	n
CCOc1cc(O)c(-c2n[nH]c(C)c2Oc2ccccc2)cc1CC	n
CC1=C(C(=O)OCCOc2ccccc2)C(c2ccc(C)s2)C2=C(CCCC2=O)N1 (configuration not stated)	n
C=CCNC(=S)Nc1sc2c(c1C(=O)OCC)CCN(C(=O)OCC)C2	n
NC(=O)NC(=O)Nc1ccccc1Cl	6
O=C1Sc2ccc(S(=O)(=O)Nc3cccc(Cl)c3)c3cccc1c23	n
COc1ccccc1N1CCN(S(=O)(=O)c2ccc(-c3ccno3)s2)CC1	n
SMILES	Dicer inh
COC(=O)C1=C(C)NC2=C(C(=O)CC(c3ccccc3)C2)C1c1cccnc1 (configuration not stated)	n
Cc1ccc(C2C3=C(Nc4c2c(=O)[nH]c(=O)n4C)c2ccccc2C3=O)cc1 (configuration not stated)	n
CC(C)c1ccc2c(c1)CCC1C(C)(CNC(=O)/C=C/C(=O)O)CCCC21C (configuration not stated)	n
Cc1cc2n(n1)C(c1sccc1C)Nc1c(C)cccc1-2 (configuration not stated)	n
CCN1CCN(Cc2c(O)ccc3c(=O)c(-c4ccc(Cl)cc4)c(C(F)(F)F)oc23)CC1	n
CCOC(=O)c1cnc2cc(Cl)c(F)cc2c1N1CCOCC1	n

High-throughput results deposited in PubChem by Center for Chemical Genomics, University of Michigan.
